Our source for the INHIBITION values is ChEMBL document CHEMBL4513216, “Probing the Open Global Health Chemical Diversity Library for Multistage-Active Starting Points for Next-Generation Antimalarials” (ACS Infect Dis, 2020).

Screen size: about 65,000 compounds; about 2,100 (3.2%) showed an effect of 50% or more. The median lay at about -52%. The sample as a whole holds a higher share of strong results than the screen did.

The subject of the assay is Plasmodium falciparum. The assay is described as follows: Screen against P. falciparum Asexual Blood Stage (ABS), at 5uM. The class given is functional, Dd2. The following applies: tested at 5 uM.
Consider `Cc1cc(C)nc(N(C)CCN(C)C2CCCC2)n1`, for which the INHIBITION came out at 28%.
Consider `CCOC(=O)C1CCN(C(=O)CN2CCCC2c2ccsc2)CC1` (configuration not stated), for which the INHIBITION is 50.9%.
Next, `Cc1nnc(NC(=O)C(C)n2ncc(Br)c2C)s1` (configuration not stated): -120%; `CC(=O)N1CCCC2(C1)CN(C(=O)C1CCCCC1)CCO2` (configuration not stated): -104%.
As for `CS(=O)(=O)NCCN(CCCO)C1CCc2ccccc21` (configuration not stated), the INHIBITION was -55.5%.
Next, `CC(NCc1cnc(N2CCOCC2)nc1)c1ccc(Cl)s1` (configuration not stated): -25.9%.
Next, `O=C(CCN1CCCC1c1cccc2c1OCCO2)N1CCOCC1` (configuration not stated): -24.9%; `CS(=O)(=O)N1CC[C@H]2O[C@H](C(=O)NCCc3ccccn3)CC[C@H]21`: -48.2%.
Next, `O=C(c1ccncc1)N1CC2(CCNCC2)c2cc(Cl)ccc21`: 60%; `CNc1cccc(C2CCCN(C(=O)Cc3ccccc3)C2)n1` (configuration not stated): -62.3%; `COc1ccc(C(C)NC(=O)C2CCN(S(C)(=O)=O)CC2)cc1C` (configuration not stated): -118%.
In the case of `Cc1cc(C)n(CC2CN(Cc3cnc(C)s3)CCO2)n1` (configuration not stated), the INHIBITION is reported as 53.2%.
Next, `O=c1ccc2c([nH]1)CCC(NCc1ccc3c(c1)OCO3)C2` (configuration not stated): -104%; `CC(C)N1CCC2(C=C(C(=O)N(C)C)c3ccccc32)CC1`: -3.5%.
For `O=C1CCC2(CCC(NCc3cccnc3)CC2)N1Cc1ccccc1` (configuration not stated), the INHIBITION is recorded as -16.6%.
Next, `COCCN1CCC2(CC1)CCN(Cc1ccccn1)CC2`: 52.2%; `Cc1cnn(CC2CCCN2C(=O)Cc2ccc3c(c2)CCO3)c1` (configuration not stated): -48.8%.
As for `CCn1c(CN(C)Cc2cnc(C)s2)nc2cc(F)ccc21`, the INHIBITION is -16.6%.
As to `Cn1cc(C[C@H]2[C@H](O)CCN2C(=O)c2ccsc2)cn1`, the INHIBITION is listed as -51.7%.
Next, `COCc1nn(C(C)C)c2c1CCN(Cc1ccc(C)o1)C2`: -31%; `O=C1CC2(CCN(Cc3ncc[nH]3)CC2)CN1Cc1cc(F)cc(F)c1`: -147%; `Cc1ccccc1OCC1CCCN(c2cc(N)nc(N)n2)C1` (configuration not stated): 44.5%.
Next, `CCc1nc2ccccc2c(=O)n1CC1(O)CCN(S(C)(=O)=O)CC1`: -59.6%.
As to `CC(C)COC(=O)N1CC(=O)N(CCc2ccccc2)CC(O)C1` (configuration not stated), the INHIBITION is on record as -47.8%.
Turning to `Cc1nc(C(=O)N(C)[C@@H]2CCC[C@@H](Oc3ccccc3)[C@@H]2O)co1`, the INHIBITION turned out to be -3.45%.
Turning to `Cc1cc(C)nc(NCCC(=O)Nc2ccc(Cn3cncn3)cc2)n1`, the INHIBITION worked out at -92%.
Next, `CC(C)c1ccc(O)c(C(=O)NCc2cc[nH]n2)c1`: -97.2%.
Next, `Cc1cc(C)c2cc(CNCc3ccc(C)o3)c3nn(C)c(=O)n3c2c1`: 63.9%; `COc1ccc(CN2C[C@H]3CC[C@](O)(c4ccc(C)cn4)[C@H]3C2)c(F)c1`: 17.3%.
Next, `Cc1cnn(CCNCCCOc2ccc(C#N)cc2)c1`: 65.9%; `Cc1cc(C(=O)N2CCc3nc(N4CCOCC4)nc(C)c3C2)c(C)o1`: -39.6%; `CC1CCN(CCNC(=O)c2ccn(-c3ccccc3)n2)CC1`: 24%.
Regarding `CCn1nc2c(cc1=O)CN(Cc1nc(-c3cccs3)no1)CC2`, the INHIBITION is reported as 20.5%.
Turning to `COc1ccc(CN2CCC3(CC2)CN(c2ccccn2)CCO3)cc1`, the INHIBITION was determined as 62.3%.
Next, `CC(C)N1CCC(CNC(=O)CCc2cc(F)ccc2F)C1` (configuration not stated): 7.8%.
Take `O=C(O)CN1CCC(F)(F)C2(CCN(c3ccccc3)C2)C1` (configuration not stated): the INHIBITION was determined as 67.6%.
For the compound `CN(C)C(=O)N1C[C@H]2CC[C@@H](C1)N(C/C=C/c1ccc(F)cc1)C2`, the INHIBITION turned out to be 57.8%.
Next, `Cc1ccc(CN2CC[C@@H](O)[C@@H]2Cc2ccccc2)o1`: 51.6%.
Next, `CC(C)CNC(=O)c1c(-n2cnnn2)sc2c1CCCC2`: -47.3%.
Next, `Cc1cc2n(n1)CC(CNC1CCN(c3ccccn3)CC1)CN2` (configuration not stated): -45.8%.
Take `CCC(C)n1c(SCC(=O)N2CCOCC2)nc2cc(C)[nH]c2c1=O` (configuration not stated): the INHIBITION worked out at -77%.
In the case of `O=C(C1NCCc2[nH]cnc21)N1CCC2(C=Cc3ccccc32)CC1` (configuration not stated), the INHIBITION is on record as -16.1%.
Next, `O=C(O)c1cc(-c2ccoc2)cc(S(=O)(=O)NC2CC2)c1`: -132%; `O=C1CC2(CCCNC2)C(=O)N1Cc1ccc(F)cc1` (configuration not stated): -26%; `O=C1N(Cc2cccc(F)c2)CCC12CCN(c1ccccn1)CC2`: 50.6%.
Next, `Cc1noc(C)c1CN1CCC2(CC1)CN(c1ccccn1)CCO2`: 30%; `CC1CCN(C(=O)CN2CC(c3nc(C4CC4)no3)C2)CC1`: -20.1%; `N#Cc1cccc(CN2CCC3(CC2)CC(c2ccncc2)C(=O)N3)c1` (configuration not stated): -29.8%.
Next, `CN(Cc1cccnc1)C1CC2(CCN(Cc3ccccn3)CC2)C1`: 10.3%; `CCn1c(C)cc(C(=O)N2CCC(NC(=O)c3ccc(C)o3)CC2)c1C`: -31.2%; `Cc1nn(CCO)c(C)c1CNC1CCC(C)(C)c2ccccc21` (configuration not stated): 69.2%.
Regarding `Cc1ccc(C(CNCC2CC2)N2CCOCC2)s1` (configuration not stated), the INHIBITION was 26.8%.
